Among the test systems are NCI-H23 lung; NCI-H226 lung; NCI-H322M lung; HOP-62 NSCLC; NCI-H460 lung; HOP-92 NSCLC; NCI-H522 lung; A549/ATCC NSCLC; 786-0 renal; COLO 205 colon; DU-145 prostate; K-562 leukemia; MALME-3M melanoma; MDA-MB-231 breast; RXF 393 renal; SF-268 CNS; SF-295 CNS; SF-539 CNS; UACC-257 melanoma; M14 melanoma.
Assay in all cases: NCI-60 one-dose screen, 48 h (100 = growth as untreated, 0 = no growth, -100 = all killed)
Details in all cases: 10 µM unless noted

The panel holds about 83,000 compounds, 20% with a hit somewhere; the sample as a whole holds those more often.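 48-hour exposure, single concentration, 96-well plates; percent growth endpoint where 0 means no net growth. Active: below 10.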 A number with no mark means an inactive call. Active and inactive are the calls of the source.

As to `O=C1CC2C=CCN2C=C1NC(=O)C1CCCCC1` (stereo not given), the growth was 97.4% with NCI-H23 lung; 104% in the experiment on NCI-H226 lung; 100% with NCI-H322M lung; 102% with HOP-62 NSCLC; 112% in the experiment on NCI-H460 lung; 115% with HOP-92 NSCLC. The growth in the experiment on NCI-H522 lung is 89.7%; in the experiment with A549/ATCC NSCLC it was 97.5%; in the experiment on 786-0 renal it was 99.5%; in the experiment with COLO 205 colon it was 105%; with DU-145 prostate it was 98.9%; in the experiment on K-562 leukemia, 99.9%. The growth in the experiment on MALME-3M melanoma is 78%; in the experiment on MDA-MB-231 breast it was 108%; in the experiment on RXF 393 renal, 104%; in the experiment on SF-268 CNS, 95.5%; with SF-295 CNS, 98.5%; in the experiment on SF-539 CNS, 98.4%. For the same compound, the growth with UACC-257 melanoma was 97.8%; in the experiment on M14 melanoma, 114%.
As for `O=C1NC(=O)c2c1c1c3ccccc3[nH]c1c1oc3cc(Br)ccc3c21`, the growth with NCI-H23 lung was 76.2%; in the experiment with NCI-H226 lung, 58.9%; with NCI-H322M lung, 75.7%; in the experiment on HOP-62 NSCLC, 65.9%; in the experiment on NCI-H460 lung it was 36.8%; with HOP-92 NSCLC it was 87.9%. Also, the growth in the experiment on NCI-H522 lung is 50.6%; in the experiment with A549/ATCC NSCLC it was 84.7%; in the experiment on 786-0 renal it was 81.7%; with COLO 205 colon, 72.3%; in the experiment on DU-145 prostate, 90.2%; in the experiment on K-562 leukemia it was 55%. The growth is 87% with MALME-3M melanoma; 80.5% with MDA-MB-231 breast; 88.1% in the experiment with RXF 393 renal; 76.4% in the experiment on SF-268 CNS; 52.8% in the experiment on SF-295 CNS; 96.9% in the experiment with SF-539 CNS. The growth is 96.4% in the experiment on UACC-257 melanoma and 65.8% in the experiment with M14 melanoma.
`COc1cccc2c(N=NC(=O)c3ccc(S(N)(=O)=O)cc3)c(O)[nH]c12`: the growth in the experiment on NCI-H23 lung was 99.4%; in the experiment with NCI-H226 lung, 95.8%; in the experiment on NCI-H322M lung, 99.7%; in the experiment with HOP-62 NSCLC, 102%; in the experiment on NCI-H460 lung it was 104%; in the experiment with HOP-92 NSCLC, 118%. The growth was 87.1% in the experiment with NCI-H522 lung; 95.5% in the experiment on A549/ATCC NSCLC; 95.6% in the experiment on 786-0 renal; 109% in the experiment with COLO 205 colon; 115% with DU-145 prostate; 98.5% in the experiment on K-562 leukemia. Further, the growth with MALME-3M melanoma is 103%; in the experiment with MDA-MB-231 breast, 102%; in the experiment on RXF 393 renal it was 106%; with SF-268 CNS, 106%; with SF-295 CNS it was 102%; with SF-539 CNS it was 102%. In addition, the growth with UACC-257 melanoma is 107%; with M14 melanoma, 102%.
Turning to `O=C(/C=C/c1ccccc1)Nc1ncc(Cc2ccccc2)s1`, the growth in the experiment with NCI-H23 lung was 24.8%; in the experiment with NCI-H226 lung, 60.3%; in the experiment with NCI-H322M lung it was 31.4%; with HOP-62 NSCLC, 13.7%; with NCI-H460 lung it was 2.22% (active); in the experiment with HOP-92 NSCLC, 85.7%. Further, the growth is -4.58% (active) with NCI-H522 lung; 22.1% in the experiment on A549/ATCC NSCLC; 24.5% in the experiment with 786-0 renal; 8.42% (active) in the experiment on COLO 205 colon; 16% in the experiment with DU-145 prostate; 10.5% in the experiment with K-562 leukemia. Moreover, the growth is 44.3% with MALME-3M melanoma; 33.4% in the experiment on MDA-MB-231 breast; 10.9% in the experiment with RXF 393 renal; 39.4% with SF-268 CNS; -10.7% (active) with SF-295 CNS; -22.2% (active) in the experiment on SF-539 CNS. Besides, the growth in the experiment with UACC-257 melanoma is 48.3%; in the experiment on M14 melanoma it was 5.78% (active).
Take `CCCCC(=O)Nc1ncc(Cc2ccccc2Cl)s1`: the growth with NCI-H23 lung was 69.4%; with NCI-H226 lung, 63.4%; in the experiment with NCI-H322M lung, 86.8%; in the experiment with HOP-62 NSCLC, 42.7%; with NCI-H460 lung it was 51%; with HOP-92 NSCLC, 51.3%. In addition, the growth with NCI-H522 lung was 19.9%; with A549/ATCC NSCLC, 40.9%; in the experiment on 786-0 renal, 50%; in the experiment on COLO 205 colon, 37%; in the experiment with DU-145 prostate it was 67.2%; in the experiment on K-562 leukemia, 24.8%. Further, the growth in the experiment with MALME-3M melanoma is 52.1%; with MDA-MB-231 breast, 53.3%; with RXF 393 renal, 31.3%; in the experiment with SF-268 CNS it was 69.6%; with SF-295 CNS it was 45.7%; in the experiment with SF-539 CNS, 39.2%. Further, the growth in the experiment on UACC-257 melanoma was 55.3%; in the experiment with M14 melanoma, 21.8%.
On to `CCCCSCC(=O)c1ccccc1`, for which the growth with NCI-H23 lung was 86.2%; in the experiment on NCI-H226 lung, 99.6%; in the experiment with NCI-H322M lung, 89.7%; in the experiment with HOP-62 NSCLC, 80.9%; with NCI-H460 lung, 109%; with HOP-92 NSCLC, 94.5%. The growth with NCI-H522 lung is 58.2%; in the experiment on A549/ATCC NSCLC, 78.1%; in the experiment on 786-0 renal, 99.8%; with COLO 205 colon, 100%; in the experiment on DU-145 prostate, 103%; with K-562 leukemia it was 97.3%. The growth in the experiment with MALME-3M melanoma was 89.6%; with MDA-MB-231 breast, 102%; in the experiment on RXF 393 renal, 114%; in the experiment on SF-268 CNS, 97.1%; in the experiment with SF-295 CNS it was 105%; with SF-539 CNS, 98.4%. In addition, the growth is 80.9% in the experiment with UACC-257 melanoma and 99.4% in the experiment with M14 melanoma.
Turning to `CCOC(=O)c1c2c(n3c1NCC3)-c1ccccc1C2=O`, the growth was 99% in the experiment on NCI-H23 lung; 99.6% in the experiment with NCI-H226 lung; 105% in the experiment with NCI-H322M lung; 102% in the experiment on HOP-62 NSCLC; 107% in the experiment with NCI-H460 lung; 84% in the experiment on HOP-92 NSCLC. Further, the growth was 36.2% in the experiment on NCI-H522 lung; 101% with A549/ATCC NSCLC; 94.3% in the experiment with 786-0 renal; 110% in the experiment on COLO 205 colon; 100% in the experiment with DU-145 prostate; 87.3% in the experiment on K-562 leukemia. Also, the growth is 89.9% in the experiment on MALME-3M melanoma; 107% in the experiment with MDA-MB-231 breast; 102% in the experiment on RXF 393 renal; 99.6% in the experiment on SF-268 CNS; 96% with SF-295 CNS; 93.7% with SF-539 CNS. Besides, the growth with UACC-257 melanoma was 95.7%; in the experiment with M14 melanoma, 104%.

(Values after PubChem BioAssay (NCI).)
